Data on 14 compounds can be found in PubChem BioAssay (NCI).

The panel holds about 83,000 compounds, 20% with a hit somewhere; the sample as a whole holds those more often.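 Assay: single dose, 48 h. Readout: percent growth (0 = no net growth; negative = cell death). Active: <10.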 Unmarked numbers belong to inactive results. Calls of active or inactive are those of the source.

Among the test systems are SR leukemia; RPMI-8226 leukemia; OVCAR-8 ovarian; OVCAR-5 ovarian; OVCAR-4 ovarian; SK-OV-3 ovarian; IGROV1 ovarian; OVCAR-3 ovarian; HS 578T breast; NCI/ADR-RES ovarian.
Assay in all cases: NCI-60 one-dose screen, 48 h (100 = growth as untreated, 0 = no growth, -100 = all killed)
Common to all, as to details: 10 µM unless noted

On to `CCOc1ccc(N(C)c2ccc(/C=C/C3=[N+](C)c4ccccc4C3(C)C)cc2)cc1`, for which the growth in the assay with SR leukemia is -26.7% (active); in the assay on RPMI-8226 leukemia, -20.3% (active); in the assay on OVCAR-8 ovarian, -15.8% (active); in the assay with OVCAR-5 ovarian, 40.1%; in the assay on OVCAR-4 ovarian it was 37.1%; with SK-OV-3 ovarian, 16.9%. For the same compound, the growth was 1.79% (active) in the assay with IGROV1 ovarian, -72.9% (active) in the assay on OVCAR-3 ovarian, 41.7% in the assay on HS 578T breast and 72.9% in the assay on NCI/ADR-RES ovarian.

As for `CC(C)(C)C(=O)CCCCCCCC/C=C/CCCC(O)c1ccco1` (stereo not given), the growth with SR leukemia was 14.3%; in the assay with RPMI-8226 leukemia it was 91.7%; in the assay with OVCAR-8 ovarian, 104%; in the assay on OVCAR-5 ovarian, 93.6%; with OVCAR-4 ovarian, 104%; in the assay with SK-OV-3 ovarian, 116%. Besides, the growth is 116% in the assay with IGROV1 ovarian, 126% in the assay with OVCAR-3 ovarian, 106% with HS 578T breast and 108% in the assay on NCI/ADR-RES ovarian.

For the compound `CC(C)OCC1CO1` (stereo not given), the growth was 102% in the assay with SR leukemia; 113% in the assay with RPMI-8226 leukemia; 113% in the assay on OVCAR-8 ovarian; 101% in the assay on OVCAR-5 ovarian; 115% in the assay on OVCAR-4 ovarian; 106% in the assay on SK-OV-3 ovarian. In addition, the growth with IGROV1 ovarian is 110%; with OVCAR-3 ovarian, 107%; with HS 578T breast, 104%; in the assay on NCI/ADR-RES ovarian, 109%.

For `CCCCCCCCCCC1OC(C)CC(C)O1` (stereo not given), the growth with SR leukemia was 71.6%; in the assay on RPMI-8226 leukemia, 99.6%; in the assay on OVCAR-8 ovarian, 99.5%; with OVCAR-5 ovarian, 99.2%; in the assay with OVCAR-4 ovarian, 111%; in the assay with SK-OV-3 ovarian it was 103%. The growth in the assay with IGROV1 ovarian is 109%; in the assay with OVCAR-3 ovarian it was 98.3%; in the assay with HS 578T breast, 101%; in the assay on NCI/ADR-RES ovarian it was 105%.

For the compound `COC(=O)[C@@H]1[C@H](O)[C@H](C)[C@H](O)[C@H](C)/C=C\C=C(C)C(=O)Nc2c(C)c(OC(C)=O)c3c(c2O)C(=O)C(C)=C2OCOC(=C23)C(C)=C[C@@](C)(O)[C@H](O)[C@@H](C)[C@H]1OC(C)=O`, the growth in the assay on SR leukemia is 121%; in the assay on RPMI-8226 leukemia, 97.8%; in the assay with OVCAR-8 ovarian, 104%; with OVCAR-5 ovarian it was 108%; in the assay with OVCAR-4 ovarian it was 96.4%; with SK-OV-3 ovarian, 109%. Also, the growth was 3.5% (active) in the assay on IGROV1 ovarian, 137% with OVCAR-3 ovarian, 127% in the assay with HS 578T breast and 114% in the assay on NCI/ADR-RES ovarian.

With `COc1ccc2c(c1)cn1c3ccc(O)cc3[nH]c(=O)c21`, the growth in the assay on SR leukemia is 3.4% (active); in the assay on RPMI-8226 leukemia, -20.2% (active); in the assay with OVCAR-8 ovarian it was 15%; in the assay with OVCAR-5 ovarian it was 18.7%; in the assay with OVCAR-4 ovarian, 28.6%; in the assay on SK-OV-3 ovarian, 11.3%. Moreover, the growth with IGROV1 ovarian was 13.2%; with OVCAR-3 ovarian it was -21.9% (active); in the assay on HS 578T breast it was -22.9% (active); in the assay on NCI/ADR-RES ovarian it was 1.78% (active).

For `Nc1cc(N)c2nc(NCCc3ccc(Cl)c(Cl)c3)cnc2c1`, the growth was -69.7% (active) in the assay with SR leukemia; -48.9% (active) in the assay on RPMI-8226 leukemia; 32.6% with OVCAR-8 ovarian; 31% in the assay on OVCAR-5 ovarian; -96.7% (active) in the assay on OVCAR-4 ovarian; 88.8% in the assay on SK-OV-3 ovarian. For the same compound, the growth in the assay with IGROV1 ovarian is 21.3%; in the assay with OVCAR-3 ovarian, -43.4% (active); in the assay on HS 578T breast it was 62.1%; in the assay on NCI/ADR-RES ovarian, 89.6%.

As for `C=CCNC(=S)NNc1ccc([N+](=O)[O-])cn1`, the growth in the assay with SR leukemia was 98.3%; with RPMI-8226 leukemia, 101%; in the assay on OVCAR-8 ovarian, 111%; in the assay on OVCAR-5 ovarian it was 95.6%; with OVCAR-4 ovarian it was -92.2% (active); in the assay with SK-OV-3 ovarian it was 104%. For the same compound, the growth in the assay on IGROV1 ovarian was 102%; in the assay with OVCAR-3 ovarian it was 98.7%; in the assay with HS 578T breast, 105%; in the assay on NCI/ADR-RES ovarian, 95.9%.

Take `N/C(=N\O)c1ccncc1`: the growth with SR leukemia is 108%; in the assay with RPMI-8226 leukemia, 110%; in the assay on OVCAR-8 ovarian it was 102%; in the assay on OVCAR-5 ovarian, 102%; with OVCAR-4 ovarian, 103%; in the assay on SK-OV-3 ovarian, 106%. In addition, the growth in the assay with IGROV1 ovarian is 105%; in the assay on OVCAR-3 ovarian it was 105%; with HS 578T breast, 110%; with NCI/ADR-RES ovarian, 102%.

On to `O=c1c(N=Nc2nccs2)c(-c2ccccc2)[nH]n1-c1nc(-c2ccccc2)cs1`, for which the growth is 33.4% in the assay with SR leukemia; 16.1% in the assay on RPMI-8226 leukemia; 28.1% in the assay on OVCAR-8 ovarian; 98.9% in the assay with OVCAR-5 ovarian; 39.5% with OVCAR-4 ovarian; 23.5% with SK-OV-3 ovarian. For the same compound, the growth in the assay on IGROV1 ovarian was 44.2%; in the assay on OVCAR-3 ovarian, 31.6%; in the assay on HS 578T breast, 38.4%; in the assay with NCI/ADR-RES ovarian, 10.1%.

For the compound `COc1ccc(Cn2cc3c(c2-c2ccccc2)CCc2cnoc2-3)cc1N`, the growth in the assay on SR leukemia was 11.8%; in the assay with RPMI-8226 leukemia, 23.5%; in the assay on OVCAR-8 ovarian, 30%; with OVCAR-5 ovarian it was 54.5%; with OVCAR-4 ovarian, 44.5%; with SK-OV-3 ovarian it was -4.08% (active). In addition, the growth is 3.29% (active) in the assay on IGROV1 ovarian, -19.5% (active) with OVCAR-3 ovarian, 10.4% with HS 578T breast and -1.43% (active) in the assay on NCI/ADR-RES ovarian.

Turning to `CCOC(=O)C1C(=O)C(=O)N(C(C)C)C1C(=O)OCC` (stereo not given), the growth in the assay with SR leukemia was 108%; with RPMI-8226 leukemia, 106%; with OVCAR-8 ovarian it was 91.4%; in the assay with OVCAR-5 ovarian it was 92.9%; in the assay on OVCAR-4 ovarian, 106%; in the assay on SK-OV-3 ovarian it was 109%. For the same compound, the growth is 110% in the assay with IGROV1 ovarian, 108% in the assay with OVCAR-3 ovarian, 96.5% in the assay on HS 578T breast and 106% in the assay on NCI/ADR-RES ovarian.

As to `COc1cc(NC(C)CCCN)c2nc(C)ccc2c1OC` (stereo not given), the growth in the assay on SR leukemia was 17.7%; in the assay on RPMI-8226 leukemia, 69.1%; in the assay on OVCAR-8 ovarian, 119%; with OVCAR-5 ovarian it was 95.6%; in the assay on OVCAR-4 ovarian it was 94.6%; with SK-OV-3 ovarian it was 107%. For the same compound, the growth is 103% in the assay with IGROV1 ovarian, 64.1% in the assay with OVCAR-3 ovarian, 105% with HS 578T breast and 101% with NCI/ADR-RES ovarian.

As to `CC(=O)OC1/C=C\CC/C=C\C1` (stereo not given), the growth with SR leukemia was 104%; in the assay on RPMI-8226 leukemia, 101%; with OVCAR-8 ovarian, 98.8%; in the assay with OVCAR-5 ovarian, 97.4%; in the assay with OVCAR-4 ovarian it was 107%; with SK-OV-3 ovarian, 105%. Besides, the growth in the assay with IGROV1 ovarian is 110%; in the assay on OVCAR-3 ovarian it was 115%; in the assay on HS 578T breast, 101%; with NCI/ADR-RES ovarian it was 122%.
